# Measurements taken from PubChem BioAssay.
# The list shows a part of the results. Active and inactive are the calls of the source.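 Rule for the calls, unless noted: active = mean inhibition across replicates above the hit cutoff set by the earlier primary screen (cut at about 15% in these data); inactive = the rest.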
# Target: Platelet-activating factor acetylhydrolase (Homo sapiens) (UniProt Q13093)
# Test: pPAFAH (PLA2G7) enzyme inhibitors, confirmation, biochemical, fluorescence polarization, human (AID 463230;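 active = mean inhibition of the triplicate above the hit cutoff set for the earlier primary screen, cut at about 25% in these data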;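 note: 0% = enzyme with DMSO and 100% = wells lacking pPAFAH enzyme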)
# Conditions: recombinant pPAFAH, FP-Rh probe fluorescence polarization; at 3.39 µM; stronger effect = higher value
# Platelet-activating factor acetylhydrolase (Homo sapiens), sequence (Q13093 whole entry, looked up): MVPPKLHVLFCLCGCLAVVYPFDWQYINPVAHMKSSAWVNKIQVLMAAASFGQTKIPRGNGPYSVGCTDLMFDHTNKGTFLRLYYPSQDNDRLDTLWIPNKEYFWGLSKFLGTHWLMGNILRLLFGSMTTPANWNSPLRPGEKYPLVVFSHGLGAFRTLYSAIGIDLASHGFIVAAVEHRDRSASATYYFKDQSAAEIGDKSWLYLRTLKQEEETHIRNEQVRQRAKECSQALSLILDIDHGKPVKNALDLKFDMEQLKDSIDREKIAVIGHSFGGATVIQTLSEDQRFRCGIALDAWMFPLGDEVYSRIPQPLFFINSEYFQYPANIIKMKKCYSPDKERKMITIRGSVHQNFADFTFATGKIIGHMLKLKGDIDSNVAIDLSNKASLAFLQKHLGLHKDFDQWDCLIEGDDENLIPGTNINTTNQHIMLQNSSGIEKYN
row,Structure (SMILES),inhibition
1,COc1cccc2c(C)c(C(=O)O)[nH]c12,33% (active)
2,CCC(C)Cn1c(O)cc2nn(-c3nc4ccccc4s3)c(=O)c-2c1C (stereo unspecified),20.9% (inactive)
3,CCC(=O)Nc1sc(C(=O)Nc2ccccc2)c(C)c1C(=O)OC,4.86% (inactive)
4,CC(C)c1ccc(NC(=S)NNc2ccc(Cl)c(C(=O)O)c2)cc1,11.9% (inactive)
5,Cc1cc(/C=N/Nc2ccc([N+](=O)[O-])cn2)c(C)n1-c1cccc(C(=O)O)c1,11.7% (inactive)
6,O=C(/C=C/c1cccs1)c1cc(Cl)ccc1OC(=O)N1CCOCC1,47.8% (active)

# Target: Protein-arginine deiminase type-4 (Homo sapiens) (UniProt Q9UM07)
# Test: human PAD4 inhibitors, confirmation, biochemical, fluorescence polarization (AID 488796);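 note: inhibitors block active-site labeling by the probe so polarization falls; 0% = PAD4 with probe and DMSO and 100% = probe without PAD4 enzyme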
# Conditions: recombinant PAD4, RCA probe fluorescence polarization; at 6.36 µM; stronger effect = higher value
# Protein-arginine deiminase type-4 (Homo sapiens), sequence (Q9UM07 whole entry, looked up): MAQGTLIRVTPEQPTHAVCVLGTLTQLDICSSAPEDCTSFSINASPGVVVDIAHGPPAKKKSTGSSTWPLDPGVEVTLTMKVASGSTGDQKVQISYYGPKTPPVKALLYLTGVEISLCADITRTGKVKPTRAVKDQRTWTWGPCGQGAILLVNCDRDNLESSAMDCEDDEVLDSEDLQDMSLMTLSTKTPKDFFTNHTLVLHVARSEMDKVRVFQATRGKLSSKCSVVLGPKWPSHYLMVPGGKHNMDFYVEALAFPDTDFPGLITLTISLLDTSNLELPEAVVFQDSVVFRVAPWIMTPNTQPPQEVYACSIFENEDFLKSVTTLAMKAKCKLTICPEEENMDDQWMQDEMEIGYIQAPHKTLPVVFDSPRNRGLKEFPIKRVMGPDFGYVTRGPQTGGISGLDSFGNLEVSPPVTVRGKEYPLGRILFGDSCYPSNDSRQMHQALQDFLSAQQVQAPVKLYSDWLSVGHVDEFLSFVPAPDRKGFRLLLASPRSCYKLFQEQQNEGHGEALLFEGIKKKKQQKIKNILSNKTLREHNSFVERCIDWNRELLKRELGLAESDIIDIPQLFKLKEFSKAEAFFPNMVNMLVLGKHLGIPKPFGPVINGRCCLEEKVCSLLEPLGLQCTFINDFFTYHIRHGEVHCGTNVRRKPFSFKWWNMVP
row,Structure (SMILES),inhibition
1,CCOC(=O)N1CCC(c2cc(=O)n(-c3ccccc3)[nH]2)CC1,-0.34% (inactive)
2,Cc1nc2ccc(NC(=O)C(F)(F)F)cc2o1,4.72% (inactive)
3,CCCCNC(=O)C1(c2ccc(OC)cc2)CCOCC1,8.6% (inactive)
4,COc1cc(C(=O)NCc2ccc3c(c2)cc(C)n3C)cc(OC)c1OC,1.97% (inactive)
5,CNC(=S)NNC(=O)c1oc2nc(-c3ccccc3)cc(-c3ccco3)c2c1N,2% (inactive)
6,CC(C)(C)NC(=O)NC(=O)COC(=O)CCC1CCCCC1,2.14% (inactive)
7,CC(C)C(NC(=O)c1ccc(Cl)cc1)C(=O)O (stereo unspecified),-6.12% (inactive)
8,CN1C(=O)c2cccc3c(N)ccc(c23)C1=O,17.1% (active)
9,O=C(NCCCO)c1cc2c([nH]c3ccccc32)c(-c2ccc(F)cc2)n1,22.4% (active)
10,CC(=O)Oc1cccc(N2C(=O)CC(Nc3ccc(N4CCOCC4)cc3)C2=O)c1 (stereo unspecified),-1.36% (inactive)
11,O=C(NCC1CCCO1)c1cc2c([nH]c3ccccc32)c(-c2ccc(F)cc2)n1 (stereo unspecified),64.8% (active)
12,C=CCN(C(=O)Nc1ccc2oc(C)nc2c1)c1ccccc1,-3.81% (inactive)
13,CC(C)n1cnc2c(NCc3ccccc3)cc(OCC3CCN(C)CC3)cc21,-10.7% (inactive)
14,CCCCNC(=O)Nc1c(C)cc(SC#N)cc1C,35.6% (active)
15,COc1cc(SC#N)ccc1N=Cc1c(C)[nH]n(-c2ccc(C)cc2)c1=O,29.7% (active)
16,Cc1cc2c(cc1C)N(C(=O)CN1C(=O)c3ccccc3C1=O)C(C)(C)c1ssc(=S)c1-2,33.7% (active)
17,CC(=O)N(c1ccc2oc(=O)sc2c1)S(=O)(=O)c1ccc(C)cc1,10.9% (inactive)

row,Structure (SMILES),inhibition
1,COc1cccc(NC(=O)C2c3cc(OC)c(OC)cc3C(=O)N(C)C2c2cccnc2)c1 (stereo unspecified),8.92% (inactive)
2,Cn1c(Nc2cccc(Cl)c2)nc2ccccc21,4.71% (inactive)
3,CCc1ccccc1NC(=S)Nc1cc(OC)c(NC(=O)C(C)C)cc1OC,1.96% (inactive)
4,Cc1cc(O)ccc1-c1cnc2ccccc2n1,29.1% (active)
5,Cc1ccn2cc(-c3nonc3C)cc2c1,6.98% (inactive)
6,Cc1ccc(C(=O)CSc2nc3ccccc3c(=O)n2N)o1,1.81% (inactive)
7,COc1ccccc1CNC(=O)C1CCN(c2nc3ccccc3o2)CC1,5.44% (inactive)
8,O=c1[nH]n(-c2ccc([N+](=O)[O-])cc2)c(=O)c2ccccc12,25.3% (active)
9,CCc1nnc(SCc2cccc(F)c2)nc1CC,-0.68% (inactive)
10,COc1ccc(C2NC(=S)NC3=C2CCc2ccccc23)cc1OC (stereo unspecified),22.5% (active)
11,CCOc1[nH]n(-c2ccc(Cl)cc2)c(=O)c1C=Nc1ccc(O)cc1,6.04% (inactive)
12,O=C(CN1CCCCCC1)Nc1ccc(Br)cc1Br,3.01% (inactive)
13,Cc1nn(C)cc1N1C(=O)c2cccc3c(N)ccc(c23)C1=O,36.2% (active)
14,COC(=O)c1ccc(NC(=O)CSc2nncc3ccc(OC)c(OC)c23)cc1,0.13% (inactive)
15,c1ccc2c(C[n+]3csc4ccccc43)cccc2c1,61.3% (active)
16,Cc1nn(-c2ccccc2)c(C)c1NC(=O)COc1ccc(Cl)cc1Cl,5.05% (inactive)

# Target: Serine protease HTRA1 (Homo sapiens) (UniProt Q92743)
# Test: HTRA1 protease inhibitors, retest, confirmation, biochemical, fluorescence polarization (AID 540248;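 active = mean inhibition over three repeats above a set limit taken from the earlier primary screen, cut at about 37% in these data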;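 note: 0% = HTRA1 with DMSO and 100% = wells lacking HTRA1; inhibitors block probe binding so polarization drops and inhibition rises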)
# Conditions: recombinant HTRA1, FP-rhodamine activity-based probe, at 5.96 µM, stronger effect = higher value
row,Structure (SMILES),inhibition
1,CNC(=S)NNC(=O)c1oc2nc(-c3ccccc3)cc(-c3ccco3)c2c1N,11.5% (inactive)
2,CCC(C)Cn1c(O)cc2nn(-c3nc4ccccc4s3)c(=O)c-2c1C (stereo unspecified),59.6% (active)
3,Cc1cc(/C=N/Nc2ccc([N+](=O)[O-])cn2)c(C)n1-c1cccc(C(=O)O)c1,30.7% (inactive)

# System: transactivating tegument protein VP16 (Human herpesvirus 1)
# Test: VP16 transactivation reporter inhibitors, counter-screen for SRC2 inhibitor project, cell-based, luminescence, single concentration (AID 652007; in the data active = inhibition above about 36%)
# Conditions: cell-based VP16 transactivation luciferase reporter, at 8.9 µM, stronger effect = higher value
row,Structure (SMILES),inhibition
1,CCC(C)Cn1c(O)cc2nn(-c3nc4ccccc4s3)c(=O)c-2c1C (stereo unspecified),86.8% (active)
2,Cc1nn(-c2ccccc2)c(C)c1NC(=O)COc1ccc(Cl)cc1Cl,-8.62% (inactive)
3,O=C(/C=C/c1cccs1)c1cc(Cl)ccc1OC(=O)N1CCOCC1,20.3% (inactive)

# Target: Nuclear receptor coactivator 2 (Homo sapiens) (UniProt Q15596)
# Test: SRC2 coactivator transcriptional activity inhibitors, confirmation, cell-based, luminescence, HEK293, triplicate (AID 652008;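 active = mean inhibition above 46.5%, the solvent-only control mean plus 3 SD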;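 note: 0% = DMSO-treated cells and 100% = Gossypol at 36 µM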)
# Conditions: HEK293 GAL4-SRC2 luciferase reporter, at 8.9 µM, stronger effect = higher value
# Nuclear receptor coactivator 2 (Homo sapiens), sequence (Q15596 whole entry, looked up): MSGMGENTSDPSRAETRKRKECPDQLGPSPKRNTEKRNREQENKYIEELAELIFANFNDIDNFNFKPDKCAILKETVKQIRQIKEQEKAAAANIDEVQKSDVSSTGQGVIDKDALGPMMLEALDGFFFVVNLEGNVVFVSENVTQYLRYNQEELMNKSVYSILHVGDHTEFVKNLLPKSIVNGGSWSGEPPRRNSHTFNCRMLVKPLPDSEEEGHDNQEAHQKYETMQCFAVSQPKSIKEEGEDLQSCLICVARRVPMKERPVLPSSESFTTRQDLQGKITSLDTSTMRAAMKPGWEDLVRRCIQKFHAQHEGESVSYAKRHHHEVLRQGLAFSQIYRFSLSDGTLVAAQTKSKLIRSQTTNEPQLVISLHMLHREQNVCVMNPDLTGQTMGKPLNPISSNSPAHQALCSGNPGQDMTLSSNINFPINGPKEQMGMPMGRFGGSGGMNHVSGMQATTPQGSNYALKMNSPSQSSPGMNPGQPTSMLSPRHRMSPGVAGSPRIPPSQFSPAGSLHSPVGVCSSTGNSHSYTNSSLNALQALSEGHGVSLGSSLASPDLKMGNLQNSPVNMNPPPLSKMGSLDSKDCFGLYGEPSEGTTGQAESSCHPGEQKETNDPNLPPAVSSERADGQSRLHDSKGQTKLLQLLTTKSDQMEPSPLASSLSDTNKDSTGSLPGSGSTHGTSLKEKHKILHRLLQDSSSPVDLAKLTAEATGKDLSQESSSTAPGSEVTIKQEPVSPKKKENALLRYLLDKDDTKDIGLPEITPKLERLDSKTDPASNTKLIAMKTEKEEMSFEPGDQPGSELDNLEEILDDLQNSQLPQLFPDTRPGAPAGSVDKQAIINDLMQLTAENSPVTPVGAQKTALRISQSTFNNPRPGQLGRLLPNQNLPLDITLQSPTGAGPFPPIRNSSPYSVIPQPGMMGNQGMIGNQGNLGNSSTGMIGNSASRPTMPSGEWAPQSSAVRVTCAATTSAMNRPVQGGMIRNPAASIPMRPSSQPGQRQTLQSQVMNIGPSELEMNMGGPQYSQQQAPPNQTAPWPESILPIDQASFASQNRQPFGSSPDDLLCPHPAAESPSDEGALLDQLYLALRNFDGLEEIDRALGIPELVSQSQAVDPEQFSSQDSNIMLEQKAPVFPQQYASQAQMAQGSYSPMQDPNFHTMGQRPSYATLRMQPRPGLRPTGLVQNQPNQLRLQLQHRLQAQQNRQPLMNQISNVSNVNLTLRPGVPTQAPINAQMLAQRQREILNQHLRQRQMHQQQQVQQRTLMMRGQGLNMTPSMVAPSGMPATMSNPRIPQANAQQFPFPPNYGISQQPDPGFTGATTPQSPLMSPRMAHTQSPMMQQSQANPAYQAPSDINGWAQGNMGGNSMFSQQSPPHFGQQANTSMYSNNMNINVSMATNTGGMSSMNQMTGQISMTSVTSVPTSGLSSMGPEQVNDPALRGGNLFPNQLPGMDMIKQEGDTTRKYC
row,Structure (SMILES),inhibition
1,CCC(C)Cn1c(O)cc2nn(-c3nc4ccccc4s3)c(=O)c-2c1C (stereo unspecified),94.8% (active)
2,Cc1nn(-c2ccccc2)c(C)c1NC(=O)COc1ccc(Cl)cc1Cl,16.2% (inactive)
3,O=C(/C=C/c1cccs1)c1cc(Cl)ccc1OC(=O)N1CCOCC1,-4.35% (inactive)

# System: not listed separately
# Test: compounds interfering with TAMRA-BSA probe, counter-screen for TCR-CD3 interaction inhibitor project, biochemical, fluorescence, TAMRA-labeled BSA (AID 652035; in the data active = inhibition above about 23%;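 note: 0% = buffer low control and 100% = reference high control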)
# Conditions: TAMRA-labeled BSA probe fluorescence counterscreen; at 9.4 µM; stronger effect = higher value
row,Structure (SMILES),inhibition
1,CNC(=S)NNC(=O)c1oc2nc(-c3ccccc3)cc(-c3ccco3)c2c1N,-11.2% (inactive)
2,O=c1[nH]n(-c2ccc([N+](=O)[O-])cc2)c(=O)c2ccccc12,59.3% (active)
3,Cc1nn(C)cc1N1C(=O)c2cccc3c(N)ccc(c23)C1=O,52.9% (active)
